Screens from PubChem.
A selection: hits, their analogues and other compounds. The true share with any hit is near 9%.
JMJD2A Tudor inh: qHTS Assay for Inhibitors of JMJD2A-Tudor Domain | Lysine-specific demethylase 4A (Homo sapiens), O75164 | AlphaScreen JMJD2A-Tudor / H3K4me3 peptide binding | AID 504339, 2011 | Potency, µM (highest dose often 114 µM), for the others: at the highest dose activity change, negative = inhibition, usual class: inhibitors | 4.4% of 390,000 active; also: % is scaled to controls: 0 for no effect and ±100 for the full control effect; nearly all actives have a fitted effect of over 50% in size
HP1b binding inh: HTS for Inhibitors of HP1-beta Chromodomain Interactions with Methylated Histone Tails. Potency, µM (doses to about 114 µM), for inactives: at the top dose activity change, negative = inhibition, most hits filed as inhibitors. AlphaScreen HP1-beta / biotin-H3K9me3 peptide binding. 0.56% of 390,000 active. Chromobox protein homolog 1 (Homo sapiens), P83916; also: nearly all actives have a fitted effect of over 70% in size
Target sequence (P83916 whole entry, looked up): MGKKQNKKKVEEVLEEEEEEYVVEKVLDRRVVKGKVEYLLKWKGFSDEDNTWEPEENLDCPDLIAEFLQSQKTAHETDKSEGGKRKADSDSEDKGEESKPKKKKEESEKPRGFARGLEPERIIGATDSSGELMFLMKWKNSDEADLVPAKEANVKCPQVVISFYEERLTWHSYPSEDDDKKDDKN
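Compound inhibition of the preformed complex between 50 nM HP1-beta and 50 nM biotinylated H3K9me3 peptide was read by AlphaScreen. Buffer was PBS pH 7.4 with 0.01% Tween-20. Incubations ran 30 min at room temperature, with 10 ug/mL donor/acceptor beads.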
BAZ2B inh: qHTS Assay for Inhibitors of BAZ2B. Bromodomain adjacent to zinc finger domain protein 2B (Homo sapiens), Q9UIF8. AlphaScreen BAZ2B-H3K14Ac peptide displacement. Potency, µM (highest dose often 114 µM), without a hit: at the top dose activity change, negative = inhibition, usual class: inhibitors. 4.4% of 360,000 active. AID 504333, 2011; also: % is scaled to controls: 0 for no effect and ±100 for the full control effect; nearly all actives have a fitted effect of over 60% in size
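AlphaScreen luminescence quantifies BAZ2B engagement of H3K14Ac peptide; the protein and biotinylated peptide are both at 50 nM final, buffer PBS pH 7.4 with 0.01% Tween-20, all steps at room temperature.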
G9a inh: qHTS Assay for Inhibitors of Histone Lysine Methyltransferase G9a; Histone-lysine N-methyltransferase EHMT2 (Homo sapiens), Q96KQ7; G9a H3K9 monomethylation, AlphaScreen, 2 h; Potency, µM (highest dose often 102 µM), for the others: at the highest dose activity, negative = inhibition, usual class: inhibitors; 8.8% of 350,000 active; also: % is scaled to controls: 0 for no effect and ±100 for the full control effect; nearly all actives have a fitted effect of over 75% in size
Target sequence (Q96KQ7 913-1193 limits assumed): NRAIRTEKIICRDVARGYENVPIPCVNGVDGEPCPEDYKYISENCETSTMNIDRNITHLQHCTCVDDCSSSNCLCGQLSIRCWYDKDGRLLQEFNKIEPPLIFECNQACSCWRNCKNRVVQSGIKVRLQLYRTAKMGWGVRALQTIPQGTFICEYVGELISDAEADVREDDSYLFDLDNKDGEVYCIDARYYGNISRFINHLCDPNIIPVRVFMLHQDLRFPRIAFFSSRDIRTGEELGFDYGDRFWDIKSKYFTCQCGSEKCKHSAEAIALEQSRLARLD
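Enzyme 20 nM + cpd, 15 min RT; add b-H3K9 pep 500 nM / SAM 20 uM; 2 h RT; anti-H3K9me1 Ab 0.5 ug/mL + SA donor / anti-rabbit acceptor beads 20 ug/mL each, 10 min; AlphaScreen read.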
PLK1 PBD inh: qHTS for Inhibitors of PLK1-PDB (polo-like kinase 1 - polo-box domain): Primary Screen | Potency, µM, inactives show max response, negative = inhibition, actives largely listed as inhibitors | 2.8% of 360,000 active | AID 720504, 2013 | Plk1 PBD binding of FITC phosphopeptide, fluorescence polarization; also: series mostly up to about 57 µM; % is scaled to controls: 0 for no effect and ±100 for the full control effect; nearly all actives have a fitted effect of over 65% in size
12-LOX inh: Primary qHTS assay for inhibitors of human arachidonate 12S-lipoxygenase (ALOX12): Round 2 | AID 1671190, 2021 | 1.1% of 580,000 active | Polyunsaturated fatty acid lipoxygenase ALOX12 (Homo sapiens), P18054 | purified 12hLO, xylenol orange hydroperoxide absorbance | Potency, µM (doses to about 108 µM), inactives show top-dose activity change, negative = inhibition, hits mostly inhibitors; also: % is scaled to controls: 0 for no effect and ±100 for the full control effect
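Hydroperoxide product was detected by ferrous iron/xylenol orange as the 573 to 405 nm absorbance ratio. Arachidonic acid at 40 uM (final) was turned over for 30 min at room temperature by 150 nM human 12hLO, pH 7.0 Hepes buffer, after 15 min compound preincubation.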
Numbers without * were called inactive; ? = inconclusive; . = no result shown; [ ] = another dose, or the depositor's remark. Calls follow the shape of the dose curve; as a rule, active = well fitted curve in the direction sought with a large enough effect; inconclusive = small, poorly fitted or top-dose-only effect, or another doubt; inactive = no such curve, though single readings can be large; an effect the other way counts as inactive or inconclusive. Potency is read from the fitted curve at half-maximal effect.

SMILES | JMJD2A Tudor inh | HP1b binding inh | BAZ2B inh | G9a inh | PLK1 PBD inh | 12-LOX inh
O=C(Nc1nnc(-c2ccco2)o1)c1ccc([N+](=O)[O-])s1 | ? | 8% | ? | 45µM* | -15% | ?
Cc1ccc(-c2nnc([C@H]3CCN(C4CCC4)C3)o2)cc1 | . | . | . | . | . | 22%[176 µM]
Cn1nccc1C(=O)NC(=S)Nc1sc2c(c1C#N)CCCCC2 | -9% | 14% | -4% | 50µM* | ? | 0%
CCCC1c2nccn2CCCN1C(=O)c1ccncc1F (configuration not stated) | . | . | . | . | . | 6%
CC[C@H](C)[C@@H]1NC(=O)c2cc([N+](=O)[O-])cc(F)c2NCCCC[C@@H](C(N)=O)NC(=O)[C@H](CCCCN)NC1=O | -31% | 4% | -7% | ? | -4% | -7%
O=C(CCl)c1cc2c3c(c1)CC(=O)N3CCC2 | -10% | 62% | ? | 50µM* | 1.2µM* | ?
CCOC(=O)C1=C(C)NC(=O)CC1c1cc2c(cc1[N+](=O)[O-])OCO2 (configuration not stated) | -31% | 23% | . | 22µM* | -2% | -3%
COc1ccccc1N1CCN(C(=O)c2ccc(-c3ccccc3)cc2)CC1 | -30% | 4% | ? | -30%[2.33 µM] | 8% | -3%
Cc1ccc(OCC(=O)N2N=C(c3cccnc3)CC2(O)C(F)(F)F)cc1C (configuration not stated) | -13% | 14% | 4% | 24%[59 µM] | -5% | -4%
CCOC(=O)c1ccc(N=Cc2nc(-c3ccccc3)oc2OC(C)=O)cc1 | -7% | 39% | -25% | 7.9µM* | 4.7µM* | ?
N[C@H]1CO[C@H]2[C@@H]1OC[C@@H]2n1cc(-c2ccccc2)nn1 | . | . | . | . | . | -21%[176 µM]
O=[S+]([O-])(c1ccncc1)c1nnn2c1nc(NC1CC1)c1ccccc12 | . | . | . | . | . | 4%[6.33 µM]
COc1cc(/C=N/NC(=O)COc2c(C)cc([N+](=O)[O-])cc2C)ccc1OC(=O)c1ccccc1Br | -16% | 17% | -32% | 15%[59 µM] | 40% | 1%
Cc1ccc2ccc(C(Nc3ccccc3)c3ccc(C(C)C)cc3)c(O)c2n1 (configuration not stated) | . | . | . | . | -20% | -27%
COCc1nnc(NC(=O)C2CCN(C(=O)c3ccco3)CC2)s1 | 13% | -16% | -2% | 13µM* | 27µM* | -15%
COc1cc2cc(C(c3nnnn3C3CCCC3)N3CCCCC3)c(=O)[nH]c2cc1OC (configuration not stated) | -13% | 29% | -3% | -47%[12.7 µM] | -1% | 7%
NC1=NN=C(N2N=C(c3ccc(Br)cc3)CC2(O)C(F)(F)F)n2ncnc2C1 (configuration not stated) | -11% | 26% | 1% | 122%[59 µM] | -9% | -4%
CCCc1nnc(SCC(=O)N2CCOCC2)n1CCCOC | -12%[11.4 µM] | -8% | -4% | 3% | 17µM* | -7%
O=C(O)c1cccc(OCc2nnnn2-c2ccccc2)c1 | . | . | . | . | . | -5%
Cc1cc(C)n(-c2nc(C(=O)O)cs2)n1 | -7% | 17% | ? | 50µM* | -4% | -11%
CCOc1ccc(C(=O)Nc2nnc(SCC(=O)NCC3CCCO3)s2)cc1 (configuration not stated) | -10% | 26% | -17% | 18% | -13% | 0%
COc1cc(-c2nc3ccc(Cl)cn3c2Nc2ccc3c(c2)OCO3)ccc1O | 32µM* | ? | . | 13µM* | . | 2%
COC(=O)c1sc(N2C(=O)c3oc4ccccc4c(=O)c3C2c2cccs2)nc1C (configuration not stated) | -4% | 21% | -4% | 14µM* | -7% | ?
COc1cccc(Nc2cc(CN3CCC(C)(NC(C)=O)CC3)cc(OC)c2)c1 | . | . | . | . | . | 40µM*
Oc1ccc(N=Nc2ccc3c(c2)OCCO3)c2cccnc12 | 20µM* | ? | ? | -47% | 27µM* | ?
